Where “and” joins values, the source holds several entries; their conditions need not be identical. Equal entries are not always repeated. Records with an inconclusive call do not appear. A number with no mark means an inactive call. Calls of active or inactive are those of the source. Unless noted, the call rests on the fitted dose curve; in most records, active means well fitted curve in the direction sought with a large enough effect; inconclusive means small, poorly fitted or top-dose-only effect, or another doubt; inactive means no such curve, though single readings can be large; an effect the other way counts as inactive or inconclusive.

The viability is a read-out of living cells in per cent, often relative to untreated cells.

Experiment [1] deals with Cellular tumor antigen p53 (Homo sapiens) (UniProt P04637). Kind of experiment: Primary qHTS for small molecule compounds that upregulate eGFP-tagged delta133p53alpha (in N-terminal) cells. (AID 2060322). Further: nearly all actives have a fitted effect of over 75% in size. Further: potency means the concentration at half of the fitted maximal effect.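 On activation: series mostly up to about 56 µM; 0% = DMSO vehicle and 100% = reference activator.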 As to conditions: NCI-H358 eGFP-delta133p53alpha fluorescence, 24 h; activation: hits give high values. A digest of the protocol: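 NCI-H358 cells pre-induced 24 h with 10 ng/ml doxycycline to express N-terminal eGFP-delta133p53alpha, then dosed 24 h at 37C without doxycycline; fixed, Hoechst-stained, GFP intensity by laser scanning cytometry, normalized to DMSO (0%) and 57.5 uM 5-azacytidine (100%).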
Cellular tumor antigen p53 (Homo sapiens), sequence (P04637 whole entry, looked up): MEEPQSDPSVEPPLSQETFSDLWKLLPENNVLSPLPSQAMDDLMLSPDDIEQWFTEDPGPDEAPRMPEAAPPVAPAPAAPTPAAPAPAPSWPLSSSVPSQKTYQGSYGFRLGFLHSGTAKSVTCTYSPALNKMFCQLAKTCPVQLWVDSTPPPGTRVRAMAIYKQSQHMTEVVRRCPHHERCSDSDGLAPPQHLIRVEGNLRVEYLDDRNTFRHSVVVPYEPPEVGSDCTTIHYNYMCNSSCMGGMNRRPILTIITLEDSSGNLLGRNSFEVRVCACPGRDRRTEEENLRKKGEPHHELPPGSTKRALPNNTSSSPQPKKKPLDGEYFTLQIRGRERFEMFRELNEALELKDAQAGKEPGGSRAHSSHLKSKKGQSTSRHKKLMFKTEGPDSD

Experiment [2] has as its target Aldehyde dehydrogenase, mitochondrial (Homo sapiens) (UniProt P05091). Kind of experiment: qHTS for Inhibitors of the Aldehyde Dehydrogenase Family (ALDH2) Confirmatory screens (AID 2061303; active means well fitted inhibition curve with a large enough effect; title and protocol of this record describe different tests; further: nearly all actives have a fitted effect of over 45% in size; further: potency means the concentration at half of the fitted maximal effect). Background: Quantitative high-throughput screening tests each substance at several concentrations.
Experiment [3] in a line: qHTS for Inhibitors of the Aldehyde Dehydrogenase Family (ALDH1A2, ALDH1A3, ALDH2, ALDH3A1) (AID 2061307). Further: nearly all actives have a fitted effect of over 50% in size. On Potency: test system not described further here; potency means the concentration at half of the fitted maximal effect.
Experiment [4] concerns the target Aldehyde dehydrogenase, mitochondrial (Homo sapiens) (UniProt P05091). Kind of experiment: qHTS for Inhibitors of the Aldehyde Dehydrogenase Family (ALDH2) Primary screen (AID 2061308). Further: nearly all actives have a fitted effect of over 55% in size. Further: potency means the concentration at half of the fitted maximal effect.
The target of experiment [5] is Retinaldehyde dehydrogenase 3 (Homo sapiens) (UniProt P47895). Kind of experiment: qHTS for Inhibitors of the Aldehyde Dehydrogenase Family (ALDH1A3) Confirmatory screens (AID 2061311). Further: nearly all actives have a fitted effect of over 60% in size. Further: potency means the concentration at half of the fitted maximal effect.
Experiment [6] deals with Retinal dehydrogenase 2 (Homo sapiens) (UniProt O94788). The experiment is described as follows: qHTS for Inhibitors of the Aldehyde Dehydrogenase Family (ALDH1A2) Confirmation screens (AID 2061314). Further: nearly all actives have a fitted effect of over 65% in size. Further: potency means the concentration at half of the fitted maximal effect.
Experiment [7] concerns the target Aldehyde dehydrogenase 1A1 (Homo sapiens) (UniProt P00352). Kind of experiment: qHTS for Inhibitors of the Aldehyde Dehydrogenase Family (ALDH1A1) Confirmatory screens (AID 2061316). Further: nearly all actives have a fitted effect of over 65% in size. Further: potency means the concentration at half of the fitted maximal effect.
Experiment [8] concerns the target Retinaldehyde dehydrogenase 3 (Homo sapiens) (UniProt P47895). The experiment is described as follows: qHTS for Inhibitors of the Aldehyde Dehydrogenase Family (ALDH1A3) Primary screen (AID 2061315). Further: potency means the concentration at half of the fitted maximal effect.
Experiment [9] can be described thus: BET inhibitor-based combinations targeting novel dependencies in MECOM-rearranged (r) AML: UCSD-AML1 cell line (AID 2202235).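 Further: series mostly up to about 46 µM; plate controls were DMSO vehicle wells for no effect and blank wells for full effect; nearly all actives have a fitted effect of over 40% in size.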 An outline of the steps:
(§1)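 Cells at 500/well were exposed for 48 hr to MIPE v5.0 drugs as 11-point dose curves. Viability was read by CellTiter-Glo luminescence and normalized to DMSO and empty-well controls. Activity was expressed as AUC and per-cell-line Z-AUC.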

A short description of experiment [10]: BET inhibitor-based combinations targeting novel dependencies in MECOM-rearranged (r) AML: SET-2 cell line (AID 2202231). Further: nearly all actives have a fitted effect of over 35% in size. Further: potency means the concentration at half of the fitted maximal effect.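 On viability: plate controls were DMSO treated cells for no effect and wells without cells for full effect.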 As to conditions: SET-2 AML cells viability, CellTiter-Glo luminescence, 48 h; viability: hits give low values, concentration not given here. A digest of the protocol: (§2)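 AML cell lines seeded at 500 cells/well, treated with 11-point dose curves for 48 h. Viability by CellTiter-Glo luminescence, normalised to DMSO and empty wells; activity expressed as AUC and per-cell-line Z-transformed AUC.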
(In general: In ATP-based viability assays light output follows the ATP content of the culture.)

Experiment [11] in a line: BET inhibitor-based combinations targeting novel dependencies in MECOM-rearranged (r) AML: OCI-AML3 cell line (AID 2202232). Further: nearly all actives have a fitted effect of over 35% in size. Further: potency means the concentration at half of the fitted maximal effect. The conditions noted are these: Potency: OCI-AML3 viability. A digest of the protocol:
as §2

Experiment [12] is described as follows: BET inhibitor-based combinations targeting novel dependencies in MECOM-rearranged (r) AML: MV-4-11 cell line (AID 2202233). Further: nearly all actives have a fitted effect of over 45% in size. Further: potency means the concentration at half of the fitted maximal effect. An outline of the steps: as §1
The nature of experiment [13]: BET inhibitor-based combinations targeting novel dependencies in MECOM-rearranged (r) AML: HNT-34 cell line (AID 2202234). Further: nearly all actives have a fitted effect of over 35% in size. Further: potency means the concentration at half of the fitted maximal effect. A digest of the protocol:
as §1

Experiment [14] is described as follows: BET inhibitor-based combinations targeting novel dependencies in MECOM-rearranged (r) AML: AML-191 cell line (AID 2202236; further: nearly all actives have a fitted effect of over 35% in size; further: potency means the concentration at half of the fitted maximal effect). An outline of the steps: as §2
Experiment [15] in a line: BET inhibitor-based combinations targeting novel dependencies in MECOM-rearranged (r) AML: AML-194 cell line (AID 2202237; further: nearly all actives have a fitted effect of over 40% in size; further: potency means the concentration at half of the fitted maximal effect). An outline of the steps: as §2

In the case of `O=C1C[C@@H](c2ccc(O)cc2)Oc2cc(O)ccc21`, the activation in experiment [1] is 4.3%. Further, the Potency entry in [2], in [4], in [6] and in experiment [7] was “inactive” in each case. In addition, the Potency is 3.02 µM (active) in experiment [3] and 12.7 µM (active) in [5].

On to `CNC(=O)Nc1ccc(OC)c(NC(=O)NC(=O)c2cc(F)c(F)cc2Cl)c1`, for which the activation in experiment [1] is -5.67%. Moreover, the Potency entry in experiment [2], in [3], in experiment [4], in experiment [5] and in experiment [7] was “inactive” throughout. Besides, the Potency in experiment [8] is 28.2 µM (active).

As to `C[S+](CC[C@H](N)C(=O)[O-])C[C@H]1O[C@@H](n2cnc3c(N)ncnc32)[C@H](O)[C@@H]1O` (some centres undefined), in experiment [1], the activation was 12.3%. The Potency entry in [2], in [3], in experiment [4], in [5], in experiment [6] and in experiment [8] was “inactive” throughout. For the same molecule, the Potency result in experiment [7] is “inactive”.

As to `CC(O)(C#Cc1ccc2c(c1)N(c1nc(N)ncc1Cl)CC2)c1nccs1` (centres undefined), in experiment [1], the activation is -1.22%. In addition, the Potency entry in [2], in experiment [3], in experiment [4], in [5], in experiment [6] and in experiment [8] was “inactive” throughout. In addition, in experiment [9], the Potency entry was “inactive”.

Regarding `COc1ccc(CC2NCCc3c2[nH]c2ccc(C)cc32)cc1OC` (centres undefined), the activation in experiment [1] is 5.25%. The Potency result in experiment [2], in experiment [3], in [4], in experiment [5], in experiment [6] and in experiment [8] was “inactive” in each case. Moreover, the Potency result in experiment [7] was “inactive”.

Take `COC(=O)N1CC2(CC2)C[C@H](C(=O)NO)[C@H]1C(=O)N1CCN(c2ccccc2)CC1`: in experiment [1], the activation was 12.6%. Moreover, the Potency result in [2], in [3], in [4], in [5], in experiment [6] and in [7] was “inactive” in each case. In addition, the Potency result in experiment [11], in experiment [12], in [13], in [14] and in [15] was “inactive” throughout. In experiment [10], the viability is 112%.

As for `O=c1cc(CN2CCOCC2)occ1OCCCCCSc1ccnc2cc(C(F)(F)F)ccc12`, the activation in experiment [1] is -4.65% and 8.33%. Further, the Potency entry in [2], in experiment [4], in experiment [5], in [6], in experiment [8] and in [11] was “inactive” in each case. For the same molecule, the Potency entry in experiment [9] was “inactive”. For the same molecule, in experiment [3], the Potency is 22.5 µM (active).

Take `CC1=NN(c2ccccc2)C(=O)C1`: the activation in experiment [1] is -3.42% and 10.7% and -17%. The Potency in experiment [2] is 12.6 µM (active); in experiment [3], 6.31 µM (active); in [4], 0.794 µM (active); in [5], 8.91 µM (active); in experiment [7], 1.42 µM (active). For the same molecule, the viability in [10] is 112%. The Potency entry in experiment [11], in experiment [12], in experiment [13], in experiment [9] and in experiment [15] was “inactive” each time.

For `C=CC(=O)N1CCCN(c2cc(NCCC(=O)O)nc(-c3ccccn3)n2)CC1`, the activation in experiment [1] is 9.67%. Moreover, the Potency result in experiment [2], in experiment [3], in experiment [4], in [5] and in experiment [8] was “inactive” throughout.

Regarding `O=C(NCCN1CCN(c2cccc3ccc(O)cc23)CC1)c1ccc(F)cc1`, the activation in [1] was -8.04%. Moreover, the Potency result in experiment [2], in experiment [4] and in [6] was “inactive” throughout. Moreover, the Potency is 15.8 µM (active) in experiment [3], 5.04 µM (active) in experiment [5] and 10.1 µM (active) in experiment [7].

For the molecule `C=C1C(=O)O[C@H]2C[C@@H](C)[C@@H]3CCC(=O)[C@@]3(C)C[C@H]12`, the results for the Potency in experiment [1], in experiment [3] and in experiment [5] were 10.7 µM (active), 20.1 µM (active) and 14.2 µM (active), respectively. Further, the Potency entry in experiment [2], in experiment [4], in experiment [6], in experiment [8] and in experiment [7] was “inactive” throughout.

As for `O=C(CCCCCCNC(=O)c1cnc(N(c2ccccc2)c2ccccc2)nc1)NO`, the activation in experiment [1] is 7.34%. Besides, the Potency result in experiment [2], in experiment [3], in experiment [4], in experiment [5] and in [7] was “inactive” in each case. Also, the Potency is 6.61 µM (active) in experiment [10]; 5.9 µM (active) in experiment [11]; 2.35 µM (active) in [12]; 7.42 µM (active) in [13]; 7.42 µM (active) in experiment [14]; 9.34 µM (active) in experiment [15].

With `O=C(O)c1n[nH]c2c1C[C@H]1C[C@@H]21`, the activation in [1] is -8.11%. For the same molecule, the Potency result in experiment [2], in experiment [3], in [4], in experiment [5], in experiment [6] and in experiment [8] was “inactive” in each case. Moreover, the Potency result in [7] was “inactive”.

With `COc1ccc(NC(=O)N2CCc3c2ccc2ccccc32)cc1N1CCN(C)CC1`, the activation in experiment [1] was 8.59%. Besides, the Potency result in [2], in [3], in experiment [4], in [5], in [6] and in experiment [7] was “inactive” each time.

For `N[C@@]1(C(=O)O)CC[C@H]2[C@H](C(=O)O)[C@H]21`, the activation in experiment [1] is -12.3%. The Potency result in [2], in [3], in experiment [4], in experiment [5], in experiment [6] and in [8] was “inactive” throughout. The Potency entry in experiment [7] was “inactive”.

Regarding `CC(=O)N(O)CCCCCN1C(=O)CCC1=O`, the activation in [1] was -6.25%. Further, the Potency result in experiment [2], in experiment [3], in experiment [4], in [5], in experiment [8] and in experiment [7] was “inactive” throughout.

On to `Oc1ccc(CC2NCCc3cc(O)c(O)cc32)cc1` (centres undefined), for which the activation in [1] is -12.9%. The Potency result in experiment [2], in [3], in experiment [4], in experiment [5], in [6] and in experiment [7] was “inactive” each time.

For `Clc1cccc(COc2cncc(N3CCNCC3)n2)c1`, the activation in [1] is 14.8%. The Potency entry in [2], in experiment [3], in experiment [4], in experiment [5], in experiment [6] and in experiment [8] was “inactive” each time. In experiment [7], the Potency entry is “inactive”.

Consider `O=C(c1cccc(Cl)c1F)N1CCN(Cc2cccc(Nc3nccs3)n2)CC1`, for which the activation in experiment [1] is 23.9%. Further, the Potency entry in [2], in experiment [3], in experiment [4] and in experiment [8] was “inactive” in each case. For the same molecule, in [5], the Potency is 35.5 µM (active).

With `N#Cc1ccc(-c2cnc3[nH]cc(NC(=O)c4cccnc4)c3c2)cc1`, the activation in experiment [1] was -4.46%. The Potency in experiment [2] was 3.57 µM (active); in experiment [3] it was 1.59 µM (active); in experiment [5] it was 3.16 µM (active); in experiment [6], 2.83 µM (active); in [7] it was 12.7 µM (active). Further, the Potency result in experiment [4] and in experiment [8] was “inactive” throughout.

The values are drawn from PubChem BioAssay (NCATS).
